According to the supplement of paper PMC11732987, “Enantioselective OTUD7B fragment discovery through chemoproteomics screening and high-throughput optimisation” (Communications Chemistry, 2025):

Assays:
Assay in all cases: log2 ratio of Biotin-Ahx-Ub-VS probe labelling (fragment/DMSO); higher = less target engagement (more negative = stronger competition), active = hit call of the paper (q ≤ 0.05, log2 ratio ≤ -1)
Details in all cases: compound concentration: 200 uM; treatment time: 3 h
USP34 = USP34 (UniProt Q70CQ2)
Procedure, shortened: (§1)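 The table lists average log2 ratios of fragment over vehicle, from an unpaired t-test on global-median-normalised Spectronaut label-free quantities. Proteins with ≥2 unique peptides were used. Samples were HEK293T lysate (495 µg) treated in triplicate with fragment at 200 µM or vehicle for 3 h, then with Biotin-Ahx-Ub-VS (0.5 µM final) for 1 h, with labelled DUBs NeutrAvidin-enriched and run by diaPASEF LC-MS/MS.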

USP36 = molecular target: T1, USP36 (UniProt Q9P275)
T1 sequence (whole entry): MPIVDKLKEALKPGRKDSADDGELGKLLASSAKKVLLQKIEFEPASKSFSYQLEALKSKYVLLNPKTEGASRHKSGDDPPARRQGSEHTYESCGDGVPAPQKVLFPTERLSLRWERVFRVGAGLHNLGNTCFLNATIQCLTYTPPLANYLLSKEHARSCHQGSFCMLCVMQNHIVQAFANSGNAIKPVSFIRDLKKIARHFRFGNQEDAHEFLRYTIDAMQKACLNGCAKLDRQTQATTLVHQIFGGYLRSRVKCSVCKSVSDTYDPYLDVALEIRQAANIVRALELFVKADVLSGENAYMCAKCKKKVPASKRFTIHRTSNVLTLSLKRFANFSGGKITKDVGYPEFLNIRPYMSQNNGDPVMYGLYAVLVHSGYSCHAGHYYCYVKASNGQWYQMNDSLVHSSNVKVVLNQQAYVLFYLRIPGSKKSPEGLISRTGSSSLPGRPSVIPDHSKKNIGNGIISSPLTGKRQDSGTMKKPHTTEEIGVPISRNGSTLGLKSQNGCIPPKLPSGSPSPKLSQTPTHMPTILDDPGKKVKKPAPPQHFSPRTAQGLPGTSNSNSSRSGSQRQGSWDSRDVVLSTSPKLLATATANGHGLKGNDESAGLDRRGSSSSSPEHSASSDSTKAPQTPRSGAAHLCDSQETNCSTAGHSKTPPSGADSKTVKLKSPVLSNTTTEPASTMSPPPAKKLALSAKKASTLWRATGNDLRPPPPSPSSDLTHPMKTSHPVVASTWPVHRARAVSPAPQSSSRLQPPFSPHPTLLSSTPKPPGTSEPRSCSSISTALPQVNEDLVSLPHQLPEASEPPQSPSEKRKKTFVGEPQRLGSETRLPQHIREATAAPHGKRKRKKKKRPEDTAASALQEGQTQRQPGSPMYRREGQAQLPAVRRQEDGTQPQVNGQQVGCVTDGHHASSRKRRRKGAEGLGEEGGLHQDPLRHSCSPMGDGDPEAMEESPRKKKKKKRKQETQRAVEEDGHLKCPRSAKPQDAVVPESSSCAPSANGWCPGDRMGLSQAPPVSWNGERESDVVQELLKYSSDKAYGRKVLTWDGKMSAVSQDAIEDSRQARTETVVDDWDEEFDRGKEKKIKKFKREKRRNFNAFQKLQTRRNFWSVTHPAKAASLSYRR
Procedure, shortened: as §1

USP38 = molecular target: T2, USP38 (UniProt Q8NB14)
T2 sequence (whole entry): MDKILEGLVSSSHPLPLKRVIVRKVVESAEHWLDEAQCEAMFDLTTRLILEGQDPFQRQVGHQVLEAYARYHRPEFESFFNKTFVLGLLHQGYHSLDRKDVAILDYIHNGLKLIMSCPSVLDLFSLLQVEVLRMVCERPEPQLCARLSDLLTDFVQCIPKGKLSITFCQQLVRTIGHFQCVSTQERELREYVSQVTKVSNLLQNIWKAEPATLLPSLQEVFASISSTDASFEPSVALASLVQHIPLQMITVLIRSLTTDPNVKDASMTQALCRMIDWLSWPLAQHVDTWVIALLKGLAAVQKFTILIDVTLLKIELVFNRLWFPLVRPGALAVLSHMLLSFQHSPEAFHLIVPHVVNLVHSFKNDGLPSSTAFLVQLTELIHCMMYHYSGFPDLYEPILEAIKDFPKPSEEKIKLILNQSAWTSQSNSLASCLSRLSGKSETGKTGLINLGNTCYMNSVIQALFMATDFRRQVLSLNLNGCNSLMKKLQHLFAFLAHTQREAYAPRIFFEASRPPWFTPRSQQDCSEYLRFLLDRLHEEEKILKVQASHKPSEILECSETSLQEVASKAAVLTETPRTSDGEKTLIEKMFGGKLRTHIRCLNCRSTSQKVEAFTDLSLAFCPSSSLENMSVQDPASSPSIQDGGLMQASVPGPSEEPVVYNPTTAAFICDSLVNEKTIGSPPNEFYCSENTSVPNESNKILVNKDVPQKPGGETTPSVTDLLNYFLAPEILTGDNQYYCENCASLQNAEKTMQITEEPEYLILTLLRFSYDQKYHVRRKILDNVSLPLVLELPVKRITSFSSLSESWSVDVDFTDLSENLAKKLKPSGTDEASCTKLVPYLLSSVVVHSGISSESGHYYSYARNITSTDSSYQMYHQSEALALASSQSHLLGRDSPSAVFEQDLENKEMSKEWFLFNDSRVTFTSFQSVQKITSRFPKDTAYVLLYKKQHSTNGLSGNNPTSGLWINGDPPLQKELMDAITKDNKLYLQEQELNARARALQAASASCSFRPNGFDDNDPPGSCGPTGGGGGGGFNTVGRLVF
Procedure, shortened: as §1

USP39 = molecular target: T3, USP39 (UniProt Q53GS9)
T3 sequence (whole entry): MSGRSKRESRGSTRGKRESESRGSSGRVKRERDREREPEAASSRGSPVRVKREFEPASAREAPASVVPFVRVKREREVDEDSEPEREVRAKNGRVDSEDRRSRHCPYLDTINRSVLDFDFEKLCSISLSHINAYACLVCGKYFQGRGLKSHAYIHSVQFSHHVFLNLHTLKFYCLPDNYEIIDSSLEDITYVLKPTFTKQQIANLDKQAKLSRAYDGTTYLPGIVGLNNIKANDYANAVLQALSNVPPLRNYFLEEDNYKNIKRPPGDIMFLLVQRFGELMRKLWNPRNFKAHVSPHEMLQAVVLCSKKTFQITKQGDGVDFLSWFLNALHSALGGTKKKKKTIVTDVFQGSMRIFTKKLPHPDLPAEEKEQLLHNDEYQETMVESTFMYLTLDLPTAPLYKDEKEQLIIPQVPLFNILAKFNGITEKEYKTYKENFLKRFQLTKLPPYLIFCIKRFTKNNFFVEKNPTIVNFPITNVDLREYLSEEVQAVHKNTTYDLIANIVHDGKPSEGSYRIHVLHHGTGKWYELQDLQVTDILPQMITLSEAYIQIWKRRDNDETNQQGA
Procedure, shortened: as §1

USP4 = molecular target: T4, USP4 (UniProt Q13107)
T4 sequence (whole entry): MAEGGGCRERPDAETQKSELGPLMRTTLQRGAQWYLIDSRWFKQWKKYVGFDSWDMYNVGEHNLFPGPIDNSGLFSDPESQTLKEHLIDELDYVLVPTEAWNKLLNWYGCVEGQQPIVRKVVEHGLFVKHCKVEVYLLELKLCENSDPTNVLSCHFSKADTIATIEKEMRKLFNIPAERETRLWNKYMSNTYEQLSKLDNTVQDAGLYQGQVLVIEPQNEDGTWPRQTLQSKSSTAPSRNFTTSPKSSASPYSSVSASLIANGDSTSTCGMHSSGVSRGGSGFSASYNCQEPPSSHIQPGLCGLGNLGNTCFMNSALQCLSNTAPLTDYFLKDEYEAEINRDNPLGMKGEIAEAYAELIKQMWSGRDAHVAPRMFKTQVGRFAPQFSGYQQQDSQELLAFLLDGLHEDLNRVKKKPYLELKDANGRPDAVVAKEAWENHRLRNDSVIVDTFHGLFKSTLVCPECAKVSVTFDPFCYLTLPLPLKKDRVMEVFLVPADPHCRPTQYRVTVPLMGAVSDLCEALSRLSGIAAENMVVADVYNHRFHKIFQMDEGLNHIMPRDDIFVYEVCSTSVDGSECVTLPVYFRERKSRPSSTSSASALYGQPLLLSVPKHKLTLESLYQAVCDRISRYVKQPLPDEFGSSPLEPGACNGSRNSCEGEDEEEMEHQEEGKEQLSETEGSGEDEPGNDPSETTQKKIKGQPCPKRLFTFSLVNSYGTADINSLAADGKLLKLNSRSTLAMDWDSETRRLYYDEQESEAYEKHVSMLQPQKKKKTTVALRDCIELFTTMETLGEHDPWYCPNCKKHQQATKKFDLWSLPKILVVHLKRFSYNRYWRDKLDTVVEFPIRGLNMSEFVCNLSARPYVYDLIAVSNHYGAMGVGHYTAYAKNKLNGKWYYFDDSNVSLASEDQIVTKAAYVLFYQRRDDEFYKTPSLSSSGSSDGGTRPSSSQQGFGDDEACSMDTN
Procedure, shortened: as §1

Measured: log2 ratio of Biotin-Ahx-Ub-VS probe labelling

USP34, sequence (Q70CQ2 whole entry, the tested form may be a part): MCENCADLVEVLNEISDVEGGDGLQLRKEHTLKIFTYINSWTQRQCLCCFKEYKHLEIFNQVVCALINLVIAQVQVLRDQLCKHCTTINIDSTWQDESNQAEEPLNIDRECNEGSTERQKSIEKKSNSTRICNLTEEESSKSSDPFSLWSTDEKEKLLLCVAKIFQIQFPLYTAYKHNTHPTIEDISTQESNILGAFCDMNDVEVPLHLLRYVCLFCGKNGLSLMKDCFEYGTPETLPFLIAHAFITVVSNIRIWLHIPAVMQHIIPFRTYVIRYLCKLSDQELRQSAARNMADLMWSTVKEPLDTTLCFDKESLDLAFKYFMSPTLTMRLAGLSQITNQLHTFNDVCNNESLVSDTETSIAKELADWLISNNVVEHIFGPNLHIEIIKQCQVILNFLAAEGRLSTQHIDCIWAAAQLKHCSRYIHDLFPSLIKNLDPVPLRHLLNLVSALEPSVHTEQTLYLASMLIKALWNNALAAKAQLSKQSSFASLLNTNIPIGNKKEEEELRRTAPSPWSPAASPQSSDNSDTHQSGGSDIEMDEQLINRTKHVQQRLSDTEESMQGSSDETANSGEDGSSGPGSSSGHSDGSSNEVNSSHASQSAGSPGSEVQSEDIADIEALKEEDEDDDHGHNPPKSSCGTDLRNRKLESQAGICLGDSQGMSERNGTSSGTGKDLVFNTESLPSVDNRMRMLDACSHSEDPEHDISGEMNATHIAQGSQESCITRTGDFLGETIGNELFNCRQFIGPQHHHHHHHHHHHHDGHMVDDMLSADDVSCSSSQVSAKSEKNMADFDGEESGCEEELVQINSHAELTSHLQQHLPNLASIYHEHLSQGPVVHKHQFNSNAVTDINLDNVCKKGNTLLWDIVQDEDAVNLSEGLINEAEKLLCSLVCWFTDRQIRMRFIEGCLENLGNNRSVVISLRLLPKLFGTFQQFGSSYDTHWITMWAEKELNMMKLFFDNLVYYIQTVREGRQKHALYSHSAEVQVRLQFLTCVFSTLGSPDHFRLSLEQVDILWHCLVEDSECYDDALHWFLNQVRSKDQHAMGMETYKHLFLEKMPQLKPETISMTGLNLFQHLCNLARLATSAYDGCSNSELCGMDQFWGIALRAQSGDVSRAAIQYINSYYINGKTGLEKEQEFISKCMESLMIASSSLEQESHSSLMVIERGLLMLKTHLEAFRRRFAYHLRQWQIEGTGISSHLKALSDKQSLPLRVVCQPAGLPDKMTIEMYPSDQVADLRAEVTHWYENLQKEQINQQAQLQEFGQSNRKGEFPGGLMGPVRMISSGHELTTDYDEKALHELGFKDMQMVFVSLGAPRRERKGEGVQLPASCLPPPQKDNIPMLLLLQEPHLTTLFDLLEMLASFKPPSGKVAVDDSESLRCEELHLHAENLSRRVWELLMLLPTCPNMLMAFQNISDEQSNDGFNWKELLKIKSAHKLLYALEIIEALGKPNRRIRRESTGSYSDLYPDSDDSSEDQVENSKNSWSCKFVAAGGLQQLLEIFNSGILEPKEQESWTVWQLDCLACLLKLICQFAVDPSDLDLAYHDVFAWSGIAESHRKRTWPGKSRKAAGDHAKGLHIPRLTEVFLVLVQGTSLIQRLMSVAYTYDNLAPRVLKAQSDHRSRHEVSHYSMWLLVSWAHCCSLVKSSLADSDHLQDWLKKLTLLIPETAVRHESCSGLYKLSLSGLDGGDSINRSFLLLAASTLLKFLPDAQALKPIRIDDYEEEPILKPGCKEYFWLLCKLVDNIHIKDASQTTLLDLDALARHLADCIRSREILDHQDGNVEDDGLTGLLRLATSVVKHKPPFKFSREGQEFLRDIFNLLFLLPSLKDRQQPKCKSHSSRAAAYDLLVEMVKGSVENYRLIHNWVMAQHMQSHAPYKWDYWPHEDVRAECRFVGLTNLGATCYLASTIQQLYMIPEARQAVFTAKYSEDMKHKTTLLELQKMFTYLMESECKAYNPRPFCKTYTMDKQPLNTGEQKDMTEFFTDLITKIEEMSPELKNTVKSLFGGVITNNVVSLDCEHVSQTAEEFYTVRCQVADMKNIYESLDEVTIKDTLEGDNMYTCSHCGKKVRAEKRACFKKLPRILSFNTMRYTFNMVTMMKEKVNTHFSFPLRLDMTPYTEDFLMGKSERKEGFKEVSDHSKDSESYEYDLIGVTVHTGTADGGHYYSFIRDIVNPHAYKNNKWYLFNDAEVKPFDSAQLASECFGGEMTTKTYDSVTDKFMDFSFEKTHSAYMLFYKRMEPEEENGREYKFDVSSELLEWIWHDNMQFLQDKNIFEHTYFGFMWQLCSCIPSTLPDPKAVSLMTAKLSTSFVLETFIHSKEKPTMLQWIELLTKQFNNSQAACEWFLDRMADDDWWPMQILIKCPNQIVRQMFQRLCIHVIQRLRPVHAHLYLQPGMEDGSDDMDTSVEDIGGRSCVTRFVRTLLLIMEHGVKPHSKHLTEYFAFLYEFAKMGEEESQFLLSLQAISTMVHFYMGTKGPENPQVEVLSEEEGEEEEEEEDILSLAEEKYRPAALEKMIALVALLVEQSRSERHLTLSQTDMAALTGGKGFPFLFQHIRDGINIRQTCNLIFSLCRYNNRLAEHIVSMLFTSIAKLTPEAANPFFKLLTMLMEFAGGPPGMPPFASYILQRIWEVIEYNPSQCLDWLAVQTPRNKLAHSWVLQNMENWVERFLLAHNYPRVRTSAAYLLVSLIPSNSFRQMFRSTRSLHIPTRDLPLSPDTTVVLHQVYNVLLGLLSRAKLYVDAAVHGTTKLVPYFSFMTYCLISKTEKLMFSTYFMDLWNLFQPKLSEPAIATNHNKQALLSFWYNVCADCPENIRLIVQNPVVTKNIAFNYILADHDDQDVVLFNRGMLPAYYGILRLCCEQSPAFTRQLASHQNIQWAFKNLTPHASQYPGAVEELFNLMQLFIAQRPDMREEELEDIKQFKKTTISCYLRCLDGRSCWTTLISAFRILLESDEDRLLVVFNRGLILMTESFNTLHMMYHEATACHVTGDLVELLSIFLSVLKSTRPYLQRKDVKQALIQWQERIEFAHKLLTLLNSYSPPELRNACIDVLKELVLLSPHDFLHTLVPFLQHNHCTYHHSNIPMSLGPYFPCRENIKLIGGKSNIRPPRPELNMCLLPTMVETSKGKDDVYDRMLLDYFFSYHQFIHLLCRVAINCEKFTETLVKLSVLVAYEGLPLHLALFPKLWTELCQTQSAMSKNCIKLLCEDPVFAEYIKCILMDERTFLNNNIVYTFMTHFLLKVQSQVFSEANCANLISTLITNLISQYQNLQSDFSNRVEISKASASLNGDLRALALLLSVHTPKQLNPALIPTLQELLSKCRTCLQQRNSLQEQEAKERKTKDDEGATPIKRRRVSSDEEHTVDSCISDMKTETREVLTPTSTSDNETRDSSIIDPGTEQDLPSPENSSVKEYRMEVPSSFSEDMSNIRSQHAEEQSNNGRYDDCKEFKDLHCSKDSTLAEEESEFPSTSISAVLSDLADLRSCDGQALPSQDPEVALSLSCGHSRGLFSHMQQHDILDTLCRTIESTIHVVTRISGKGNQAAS

CC(=O)Nc1ccc(NC(=O)CCl)cc1
inactive: USP34 -0.128 | USP36 -0.0191 | USP38 0.0936 | USP39 0.432 | USP4 -0.163
